From PubChem BioAssay (NCI)
About 79,000 compounds went through this panel and 15% of them were active in at least one assay; those are over-represented in the sample as a whole. A number with no mark means an inactive call. Active and inactive are the calls of the source. No stated cut-off is given here; in the data, active means growth inhibition above about 70%; inactive means the rest.

Assay: NCI Yeast Anticancer Drug Screen. Data for the bub3 strain (AID 167)
Conditions: S. cerevisiae bub3 mutant strain, at 50.0 µM, stronger effect = higher value
In short: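 Inhibition values come from growth of compound-treated mutant yeast normalised to vehicle-treated controls.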

Compound	growth inhibition
Oc1ccc2oc3ccccc3c2c1	88.4% (active)
O=C(O)Cc1cc(I)c(Oc2ccc(O)c(I)c2)c(I)c1	91.7% (active)
O=C(O)/C(=C\c1ccc(Cl)cc1)c1ccc(C(F)(F)F)cc1[N+](=O)[O-]	96.8% (active)
Fc1ccc(NC(=S)SCc2ccccc2)cc1	45.5%
CN(C)c1ccccc1CC(c1c[nH]c2ccccc12)c1c[nH]c2ccccc12	85.2% (active)
O=C(c1ccccc1)N1CCN(c2cccc(Cl)c2)CC1	77.4% (active)
[C-]#[N+]C(C)(c1ccccc1)c1ccccc1	94.2% (active)
Nc1ccccc1[S][Sn]([c]1ccccc1)([c]1ccccc1)[c]1ccccc1	98.3% (active)
O=C1C(Cl)=C(Cl)C(=O)c2cc(Cl)c(Cl)cc21	93.5% (active)
CCCCCCCNC1CCCc2cc(OC)ccc21 (stereo not drawn)	69.8%
NCCc1ccc2oc3cc(=O)c4ccccc4c-3nc2c1	56.2%
C/C=C/c1cc2c(cc1O)CC[C@@H]1[C@@H]2CC[C@]2(C)[C@@H](O)CC[C@@H]12	91.3% (active)
c1ccc(SSc2ccccn2)nc1	99.5% (active)
COC1=C2C[C@@H](C)C[C@@H](OC)[C@@H](O)[C@H](C)/C=C(\C)[C@@H](OC(N)=O)[C@H](OC)/C=C\C=C(/C)C(=O)NC(=CC1=O)C2=O	89.7% (active)
NCc1ccccc1-c1c2nc(c(-c3ccccc3CN)c3ccc([nH]3)c(-c3ccccc3CN)c3nc(c(-c4ccccc4CN)c4ccc1[nH]4)C=C3)C=C2	79.7% (active)
Cc1cc(C)n2nc(N)c(C#N)c2c1C#N	47.7%
CC(=O)OCC1OC(n2c(O)c(N=NC(N)=S)c3ccc([N+](=O)[O-])cc32)C(OC(C)=O)C1OC(C)=O (stereo not drawn)	53.3%
CC1(c2cccs2)C(C#N)(C#N)C1(C#N)C#N	95.5% (active)
O=C1C=CC(=O)N1C12CC3CC(CC(C3)C1)C2	91.8% (active)
C(=C/c1cnnc2ccccc12)/c1ccccn1	-4.45%

Compound	growth inhibition
COc1ccc2c(c1)C1(C)CCCC(C)(C(=O)O)C1CC2 (stereo not drawn)	99% (active)
CCN(CC)c1ccc(N=Nc2ccc(Br)cn2)c(O)c1	97.2% (active)
O=[N+]([O-])c1cc(NC(=S)SCc2ccccc2)ccc1Cl	99.2% (active)
C(=C/c1ccnc2ccccc12)/c1cccs1	98.3% (active)
O=P1(O)c2ccccc2CS(=O)(=O)Cc2ccccc21	-19.8%
CN1C(Cl)=NS(=O)(=O)c2ccccc21	6.35%
O=C1C=CC(=O)N1c1ccc(Cl)cc1	92.1% (active)
CC(C)CC(C(=O)SCC(C)N1CCCC1)c1ccccc1 (stereo not drawn)	51.8%
CC(C)OC(=O)c1ccc(CCC2=CC(=O)C=CC2=O)cc1	87.4% (active)
Cc1ccnc2[nH]c3ccccc3c(=O)c12	65.2%
COc1cc(/C=C/C(=O)c2ccc(O)c(OC)c2)ccc1O	56.1%
CC12C=CC(=O)C=C1CCC1C3CCC(O)(C(=O)CO)C3(C)CC(O)C12F (stereo not drawn)	0.6%
O=Cc1ccc2c(c1)CC1(C2)Cc2ccc3c(c2C1)CCC3 (stereo not drawn)	91.5% (active)
C[N+](C)(C)CC(=O)N/N=C(\C(=O)NC1=C(Cl)C(=O)c2ccccc2C1=O)C(C#N)c1nc(-c2ccc([N+](=O)[O-])cc2)cs1 (stereo not drawn)	75.2% (active)
NC(=O)CC1CCC(c2ccccc2)CC1 (stereo not drawn)	12.7%
O=C(CC(C[N+](=O)[O-])c1ccc2c(c1)OCO2)c1ccccc1 (stereo not drawn)	88.2% (active)
CC(=O)OCCCCCCCCCCCCCCO	43%
CCOC(=O)c1sc(N/N=C2\NC(=O)/C(=C/c3ccc([N+](=O)[O-])cc3)S2)nc1C	95.3% (active)
O=C1OC(c2ccc3c(c2)OCO3)Sc2ccccc21 (stereo not drawn)	68.3%

Assay: NCI Yeast Anticancer Drug Screen. Data for the mlh1 rad18 strain (AID 175)
Conditions: S. cerevisiae mlh1 rad18 strain growth inhibition; at 5.0 µM (retest, dose inferred, filed as 0.5); stronger effect = higher value
In short: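 A repair-deficient yeast strain is exposed to test compound, and growth is scored relative to vehicle-treated controls.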

Compound	growth inhibition
Oc1ccc2oc3ccccc3c2c1	3%
O=C(O)Cc1cc(I)c(Oc2ccc(O)c(I)c2)c(I)c1	20%
O=C(O)/C(=C\c1ccc(Cl)cc1)c1ccc(C(F)(F)F)cc1[N+](=O)[O-]	25%
Fc1ccc(NC(=S)SCc2ccccc2)cc1	0%
CN(C)c1ccccc1CC(c1c[nH]c2ccccc12)c1c[nH]c2ccccc12	92% (active)
O=C(c1ccccc1)N1CCN(c2cccc(Cl)c2)CC1	1%
[C-]#[N+]C(C)(c1ccccc1)c1ccccc1	-101%
Nc1ccccc1[S][Sn]([c]1ccccc1)([c]1ccccc1)[c]1ccccc1	99% (active)
O=C1C(Cl)=C(Cl)C(=O)c2cc(Cl)c(Cl)cc21	60%
CCCCCCCNC1CCCc2cc(OC)ccc21 (stereo not drawn)	20%
NCCc1ccc2oc3cc(=O)c4ccccc4c-3nc2c1	3%
C/C=C/c1cc2c(cc1O)CC[C@@H]1[C@@H]2CC[C@]2(C)[C@@H](O)CC[C@@H]12	24%
c1ccc(SSc2ccccn2)nc1	62%
COC1=C2C[C@@H](C)C[C@@H](OC)[C@@H](O)[C@H](C)/C=C(\C)[C@@H](OC(N)=O)[C@H](OC)/C=C\C=C(/C)C(=O)NC(=CC1=O)C2=O	69%
NCc1ccccc1-c1c2nc(c(-c3ccccc3CN)c3ccc([nH]3)c(-c3ccccc3CN)c3nc(c(-c4ccccc4CN)c4ccc1[nH]4)C=C3)C=C2	54%
Cc1cc(C)n2nc(N)c(C#N)c2c1C#N	-1%
CC(=O)OCC1OC(n2c(O)c(N=NC(N)=S)c3ccc([N+](=O)[O-])cc32)C(OC(C)=O)C1OC(C)=O (stereo not drawn)	-1%
CC1(c2cccs2)C(C#N)(C#N)C1(C#N)C#N	9%
O=C1C=CC(=O)N1C12CC3CC(CC(C3)C1)C2	76% (active)
C(=C/c1cnnc2ccccc12)/c1ccccn1	1%

Compound	growth inhibition
COc1ccc2c(c1)C1(C)CCCC(C)(C(=O)O)C1CC2 (stereo not drawn)	2%
CCN(CC)c1ccc(N=Nc2ccc(Br)cn2)c(O)c1	-1%
O=[N+]([O-])c1cc(NC(=S)SCc2ccccc2)ccc1Cl	91% (active)
C(=C/c1ccnc2ccccc12)/c1cccs1	-2%
O=P1(O)c2ccccc2CS(=O)(=O)Cc2ccccc21	35%
CN1C(Cl)=NS(=O)(=O)c2ccccc21	15%
O=C1C=CC(=O)N1c1ccc(Cl)cc1	80% (active)
CC(C)CC(C(=O)SCC(C)N1CCCC1)c1ccccc1 (stereo not drawn)	11%
CC(C)OC(=O)c1ccc(CCC2=CC(=O)C=CC2=O)cc1	66%
Cc1ccnc2[nH]c3ccccc3c(=O)c12	36%
COc1cc(/C=C/C(=O)c2ccc(O)c(OC)c2)ccc1O	18%
CC12C=CC(=O)C=C1CCC1C3CCC(O)(C(=O)CO)C3(C)CC(O)C12F (stereo not drawn)	4%
O=Cc1ccc2c(c1)CC1(C2)Cc2ccc3c(c2C1)CCC3 (stereo not drawn)	1%
C[N+](C)(C)CC(=O)N/N=C(\C(=O)NC1=C(Cl)C(=O)c2ccccc2C1=O)C(C#N)c1nc(-c2ccc([N+](=O)[O-])cc2)cs1 (stereo not drawn)	13%
NC(=O)CC1CCC(c2ccccc2)CC1 (stereo not drawn)	0%
O=C(CC(C[N+](=O)[O-])c1ccc2c(c1)OCO2)c1ccccc1 (stereo not drawn)	-4%
CC(=O)OCCCCCCCCCCCCCCO	-2%
CCOC(=O)c1sc(N/N=C2\NC(=O)/C(=C/c3ccc([N+](=O)[O-])cc3)S2)nc1C	22%
O=C1OC(c2ccc3c(c2)OCO3)Sc2ccccc21 (stereo not drawn)	-6%
